This note sets out measurements from PubChem BioAssay.

Assay [1] can be described thus: resazurin metabolic signal in HepG2 cells – cell-based, resazurin fluorescence, 24 h, PK04 Diversity Set, profiling panel (AID 1172). Note: test concentration not given here. The following applies: HepG2 viability, higher = more signal.
Assay [2] in a line: budding yeast growth changes without added modifier – OD600, strain BY4716, 24 h, basal condition, primary screen (AID 1173). The following applies: S. cerevisiae BY4716 growth, OD600, 24 h; higher = more signal, called active from +8 up or from −8 down.
A short description of assay [3]: viability profiling in MM1S myeloma cells – cell-based, resazurin fluorescence, basal, 24 h, PK04 Diversity Set, profiling panel (AID 1174).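 Note: MM1S multiple myeloma cell line; test concentration not given here.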 The settings on record: higher = more signal, called active from +8 up or from −8 down. On the technique in general: Alamar Blue is a resazurin reagent that responds to reducing activity.
Assay [4] has as its target Dihydroorotate dehydrogenase (quinone), mitochondrial (Plasmodium falciparum (isolate 3D7)) (UniProt Q08210). The assay is described as follows: inhibition of P. falciparum DHODH – biochemical, C-terminal His tag, absorbance 600 nm, primary screen (AID 1175).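 Note: recombinant parasite enzyme with a five histidine tag at its C terminus; test concentration not given here.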 The following applies: PfDHODH enzyme, DCIP absorbance 600 nm; higher = more signal, called active from +8 up or from −8 down.

The nature of assay [5]: inhibition of PAO1 biofilm formation – strain PAO1, LB-PBS medium, absorbance 600 nm, primary screen (AID 1176). Note: test concentration not given here. The settings on record: P. aeruginosa PAO1 growth/biofilm, A600, 12 h; higher = more signal.
A short description of assay [6]: growth modulation of vineyard yeast isolate – strain RM11-1a, OD600, basal, 24 h, primary screen (AID 1177).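 Note: cultures grown under basal conditions with no added stressor; test concentration not given here.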 The following applies: S. cerevisiae RM11-1a growth, OD600, 24 h; higher = more signal, called active from +8 up or from −8 down.
Assay [7] in a line: growth of efflux-deficient E. coli DRC39 – strain DRC39, OD650, 24 h, E. coli filamentation inducers, primary screen (AID 1178).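 Note: growth measured as culture turbidity by optical density at 650 nm; test concentration not given here.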 The settings on record: E. coli DRC39 acrAB, higher = more signal, called active from +8 up or from −8 down.
The nature of assay [8]: growth of efflux-deficient E. coli DRC39 – strain DRC39, OD650, 48 h, E. coli filamentation inducers, primary screen (AID 1179).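 Note: screen aims at cell division blockers that make cells filament.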 The settings on record: E. coli DRC39 delta-acrAB growth, higher = more signal, called active from +8 up or from −8 down.
Assay [9] in a line: viability profiling in RPMI8226 myeloma cells – cell-based, resazurin fluorescence, basal, 24 h, PK04 Diversity Set, profiling panel (AID 1180).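 Note: RPMI8826 multiple myeloma cell line at 5000 cells per well; test concentration not given here.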 The following applies: higher = more signal.
For assay [10], the target named is E3 ubiquitin-protein ligase XIAP (Homo sapiens) (UniProt P98170). In words: small molecules binding XIAP protein – biophysical, small-molecule microarray, fluorescence 635 nm, primary screen (AID 1181).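 Note: score merges 667 nm emission and signal to noise over triplicate slides.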 The following applies: higher = more signal.
Chain of E3 ubiquitin-protein ligase XIAP (Homo sapiens) (P98170 whole entry, looked up): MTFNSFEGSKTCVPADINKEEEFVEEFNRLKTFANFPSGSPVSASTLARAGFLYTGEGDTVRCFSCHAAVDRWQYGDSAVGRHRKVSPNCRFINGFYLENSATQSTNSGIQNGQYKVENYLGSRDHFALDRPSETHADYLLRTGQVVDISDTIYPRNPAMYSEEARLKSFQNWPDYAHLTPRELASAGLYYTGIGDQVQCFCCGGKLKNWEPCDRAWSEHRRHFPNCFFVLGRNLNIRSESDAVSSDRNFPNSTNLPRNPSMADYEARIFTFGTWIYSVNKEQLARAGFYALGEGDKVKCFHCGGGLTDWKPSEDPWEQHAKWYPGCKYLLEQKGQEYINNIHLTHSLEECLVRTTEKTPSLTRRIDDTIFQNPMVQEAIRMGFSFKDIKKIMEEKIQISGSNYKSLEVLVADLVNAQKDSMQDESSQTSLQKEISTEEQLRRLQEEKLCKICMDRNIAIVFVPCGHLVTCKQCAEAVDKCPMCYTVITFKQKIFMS

Calls of active or inactive are those of the source. Unless noted, the rule behind the calls is not given here.

Chain of Dihydroorotate dehydrogenase (quinone), mitochondrial (Plasmodium falciparum (isolate 3D7)) (Q08210 whole entry, looked up): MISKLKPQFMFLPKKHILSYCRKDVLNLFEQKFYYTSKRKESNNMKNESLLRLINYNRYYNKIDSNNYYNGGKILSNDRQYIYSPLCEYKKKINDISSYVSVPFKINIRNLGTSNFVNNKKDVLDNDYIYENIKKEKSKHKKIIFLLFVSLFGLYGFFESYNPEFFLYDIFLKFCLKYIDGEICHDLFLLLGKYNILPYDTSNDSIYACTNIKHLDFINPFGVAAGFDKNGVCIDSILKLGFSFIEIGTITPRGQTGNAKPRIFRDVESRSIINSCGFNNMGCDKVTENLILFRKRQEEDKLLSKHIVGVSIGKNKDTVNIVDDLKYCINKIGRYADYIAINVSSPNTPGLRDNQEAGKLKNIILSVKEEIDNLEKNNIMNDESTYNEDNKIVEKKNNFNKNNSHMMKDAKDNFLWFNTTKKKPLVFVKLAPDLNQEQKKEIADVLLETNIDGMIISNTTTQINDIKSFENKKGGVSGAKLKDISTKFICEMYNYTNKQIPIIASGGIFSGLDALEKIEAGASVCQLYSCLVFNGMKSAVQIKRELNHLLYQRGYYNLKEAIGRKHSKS

As to `CC(=O)OC[C@H]1O[C@H](C#CCC2CCCCC2)C=C[C@@H]1OC(C)=O`, the z-score in assay [1] is 0.0616; in assay [2], -3.69 (inactive); in assay [3] it was -2.52 (inactive); in assay [5] it was 0.781 (inactive); in assay [6], 0.143 (inactive); in assay [7], 1.07 (inactive). The z-score in assay [8] is 0.591 (inactive); in assay [9] it was -1.24. Further, the values for the composite z-score in assay [4] and in assay [10] were -0.529 (inactive) and -0.0314, respectively.

For the molecule `CCOC(=O)NN=C1C[C@@H](O)[C@@H](O)[C@@H]2[C@@H]3C(=O)N(c4ccc(F)cc4F)C(=O)[C@@H]3CC[C@H]12`, the z-score in assay [1] was 0.99; in assay [2] it was -0.468 (inactive); in [3], 1.44 (inactive); in assay [5], 0.614 (inactive); in [6], -0.738 (inactive); in assay [7], 0.284 (inactive). The z-score is 0.498 (inactive) in [8] and 0.241 in assay [9]. Also, the composite z-score in assay [4] is -2.51 (inactive); in [10] it was -0.176.

As for `CO[C@@H]1COC(=O)CC=C[C@H](C)[C@H](OC)COC(=O)[C@@H]2CCCN2C(=O)CC=C[C@H]1C`, the z-score is -0.144 in assay [1]; -1.17 (inactive) in [2]; 0.918 (inactive) in [3]; -1.33 (inactive) in assay [5]; -0.203 (inactive) in [6]; 0.422 (inactive) in assay [7]. In addition, the z-score in assay [8] was -0.0617 (inactive); in assay [9], 0.306. Besides, the figures for the composite z-score in [4] and in assay [10] were -0.222 (inactive) and -0.02, respectively.

Regarding `COC(=O)CC=C[C@@H](C)[C@@H](C=NOC[C@@H](O)[C@H]1O[C@@H]2OC(C)(C)O[C@@H]2[C@H]1O)OC`, the z-score in [1] was -0.904; in assay [2] it was -0.385 (inactive); in [3], -0.311 (inactive); in assay [5], -0.525 (inactive); in [6] it was 0.442 (inactive); in assay [7], 0.404 (inactive). The z-score is 0.493 (inactive) in [8] and -1.51 in [9]. Further, the results for the composite z-score in [4] and in assay [10] were 0.757 (inactive) and -0.158, respectively.

For the molecule `CCN(CC)CC(O)CN1CCCCc2nc(C)c(C)cc21` (stereo not given), the z-score is -0.148 in [1]; -0.571 (inactive) in [2]; 0.423 (inactive) in assay [3]; 0.711 (inactive) in assay [5]; -1.48 (inactive) in assay [6]; 0.721 (inactive) in assay [7]. In addition, the z-score in assay [8] is 0.0142 (inactive); in assay [9], 0.259. The composite z-score is -2.78 (inactive) in [4] and -0.271 in assay [10].

With `O=C1[C@H]2[C@H]3[C@H](O)[C@H](O)CC(=NOC[C@@H](O)COCc4ccco4)[C@@H]3CC[C@H]2C(=O)N1C1CCCCC1`, the z-score was -0.31 in [1]; 0.446 (inactive) in assay [2]; -0.226 (inactive) in assay [3]; 0.0457 (inactive) in assay [5]; 0.153 (inactive) in assay [6]; 0.326 (inactive) in assay [7]. Further, the z-score was 0.132 (inactive) in [8] and -0.415 in [9]. The results for the composite z-score in [4] and in [10] were -0.308 (inactive) and -0.28, respectively.

For `COc1ccc(COC(=O)NN=C2C[C@@H](O)[C@@H](O)[C@@H]3[C@@H]4C(=O)N([C@@H](C)c5ccccc5)C(=O)[C@@H]4CC[C@@H]23)cc1`, the z-score in [1] was -0.295; in [2], 0.501 (inactive); in [3], -0.525 (inactive); in assay [5], -0.0363 (inactive); in assay [6], -0.887 (inactive); in assay [7], 0.0247 (inactive). In addition, the values for the z-score in assay [8] and in assay [9] were 0.528 (inactive) and -0.521, respectively. Besides, the composite z-score in assay [4] is -0.194 (inactive); in assay [10], -0.126.

`O=C(NN=C1C[C@@H](O)[C@@H](O)[C@@H]2[C@@H]3C(=O)N(Cc4ccc5c(c4)OCO5)C(=O)[C@@H]3CC[C@@H]12)OCc1ccccc1`: the z-score in [1] was 0.0352; in assay [2], -1.59 (inactive); in assay [3], 0.987 (inactive); in assay [5] it was -0.683 (inactive); in [6], -1.09 (inactive); in assay [7], 0.747 (inactive). Besides, the figures for the z-score in [8] and in assay [9] were -0.715 (inactive) and -0.32, respectively. In addition, the composite z-score in [4] was -2.65 (inactive); in assay [10], -0.152.

As to `CCOC(=O)[C@H](CC(C)C)NC(=O)CCC1CC(OC(=O)NCc2ccc3c(c2)OCO3)CC2(CCCC(COC(=O)NCCc3ccc(Cl)cc3)O2)O1` (stereo not given in full), the z-score was 0.538 in [1]; -0.723 (inactive) in [2]; 0.984 (inactive) in [3]; -0.151 (inactive) in assay [5]; -0.166 (inactive) in [6]; 0.337 (inactive) in assay [7]. For the same molecule, the z-score was -0.294 (inactive) in assay [8] and 1.13 in [9]. For the same molecule, the composite z-score in assay [4] was -0.704 (inactive); in assay [10], -0.157.

As to `CCN1C(=O)[C@H]2[C@H]3[C@H](O)[C@H](O)CC(=NNC(=O)OCc4ccccc4)[C@H]3CC[C@H]2C1=O`, the z-score was -0.0019 in [1]; -0.277 (inactive) in assay [2]; -0.193 (inactive) in assay [3]; 0.814 (inactive) in assay [5]; -0.727 (inactive) in assay [6]; -0.47 (inactive) in assay [7]. For the same molecule, the z-score was -1.79 (inactive) in assay [8] and -0.163 in [9]. Besides, the composite z-score is -0.052 (inactive) in [4] and -0.102 in assay [10].

On to `CC(CCC(=O)OC[C@H]1O[C@H](C#Cc2ccccc2)C=C[C@@H]1Oc1ccc(C)cc1)=NO[C@H](C)c1cn([C@@H]2COC[C@H]2O)nn1`, for which the z-score in assay [1] is -0.458; in [2] it was -0.174 (inactive); in assay [3], -1.7 (inactive); in [5], 1.12 (inactive); in [6] it was -2.02 (inactive); in assay [7], -0.698 (inactive). The z-score in [8] was -0.651 (inactive); in assay [9], -0.474. For the same molecule, the results for the composite z-score in [4] and in assay [10] were -2.12 (inactive) and -0.0793, respectively.

For `CC(C)(C)N1C(=O)[C@H]2[C@@H]3C(=CC[C@H]2C1=O)C(=O)[C@H]1O[C@H]1[C@H]3O`, the z-score is -4.22 in assay [1]; -4.73 (inactive) in assay [2]; -7.59 (inactive) in assay [3]; -0.331 (inactive) in assay [5]; -3.03 (inactive) in assay [6]; -0.662 (inactive) in [7]. In addition, the z-score was -0.613 (inactive) in assay [8] and -5.04 in assay [9]. Further, the composite z-score in assay [4] is -2.71 (inactive); in assay [10] it was -0.178.

`CC(CCC(=O)OC[C@H]1O[C@H](C#Cc2ccccc2)C=C[C@@H]1Oc1ccc(C)cc1)=NOC(C)CN1CCCc2nc(C)c(C)cc21` (stereo not given in full): the z-score was -0.374 in [1]; -0.525 (inactive) in assay [2]; -0.541 (inactive) in assay [3]; 0.335 (inactive) in assay [5]; 0.797 (inactive) in assay [6]; 0.879 (inactive) in [7]. Also, the z-score in assay [8] was -0.41 (inactive); in assay [9], -0.0206. In addition, the figures for the composite z-score in assay [4] and in [10] were 0.589 (inactive) and 0.257, respectively.
